# Measured values published in paper PMC7862700, “An all-to-all approach to the identification of sequence-specific readers for epigenetic DNA modifications on cytosine”.
# Experiments:
# Experiment in all cases: DAPPL (digital affinity profiling via proximity ligation, sequencing); 10 mM Tris-HCl pH 7.5, 50 mM NaCl, 1 mM DTT, 4% glycerol, room temperature, 30 min; GST-TFs on glutathione beads, 16-mer random dsDNA library, 0.1% formaldehyde crosslink after washing; high values mean tight binding
# FLI1 = target: T1, FLI1 (Homo sapiens, UniProt Q01543 1-452); conditions: protein: recombinant; tags: N-terminal GST; dsDNA, one strand shown
# T1 sequence: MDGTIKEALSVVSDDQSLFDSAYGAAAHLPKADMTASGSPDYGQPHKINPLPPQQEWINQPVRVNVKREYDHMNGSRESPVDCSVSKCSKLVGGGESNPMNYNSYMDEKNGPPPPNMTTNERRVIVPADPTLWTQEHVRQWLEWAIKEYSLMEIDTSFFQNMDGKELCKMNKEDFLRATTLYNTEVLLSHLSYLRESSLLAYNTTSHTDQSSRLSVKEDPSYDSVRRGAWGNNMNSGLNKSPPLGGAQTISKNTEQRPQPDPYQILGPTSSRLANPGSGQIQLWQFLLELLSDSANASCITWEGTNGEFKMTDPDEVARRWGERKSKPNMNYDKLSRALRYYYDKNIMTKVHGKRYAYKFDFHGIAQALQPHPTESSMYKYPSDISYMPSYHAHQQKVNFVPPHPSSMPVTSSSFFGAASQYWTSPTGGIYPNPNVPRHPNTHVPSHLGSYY
# Summary of the method: (§1)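 A tag-only sample was pooled with DNA-barcoded human transcription factors that had been expressed in yeast as GST fusions and captured on glutathione beads. The pools were incubated for 30 min at room temperature with 200 nmole of a random double-stranded 16-mer DNA library in Tris/NaCl/DTT/glycerol buffer, then washed, crosslinked with 0.1% formaldehyde, proximity-ligated (BsaI/T4 ligase, 1 h, 37 °C), PCR-amplified and sequenced on an Illumina NextSeq500. Binding signal is each hexamer's read frequency for a factor divided by its frequency for the tag-only sample.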
# ELK1 = target: T2, ELK1 (Homo sapiens, UniProt P19419 1-428); conditions: protein: recombinant; tags: N-terminal GST; dsDNA, one strand shown
# T2 sequence: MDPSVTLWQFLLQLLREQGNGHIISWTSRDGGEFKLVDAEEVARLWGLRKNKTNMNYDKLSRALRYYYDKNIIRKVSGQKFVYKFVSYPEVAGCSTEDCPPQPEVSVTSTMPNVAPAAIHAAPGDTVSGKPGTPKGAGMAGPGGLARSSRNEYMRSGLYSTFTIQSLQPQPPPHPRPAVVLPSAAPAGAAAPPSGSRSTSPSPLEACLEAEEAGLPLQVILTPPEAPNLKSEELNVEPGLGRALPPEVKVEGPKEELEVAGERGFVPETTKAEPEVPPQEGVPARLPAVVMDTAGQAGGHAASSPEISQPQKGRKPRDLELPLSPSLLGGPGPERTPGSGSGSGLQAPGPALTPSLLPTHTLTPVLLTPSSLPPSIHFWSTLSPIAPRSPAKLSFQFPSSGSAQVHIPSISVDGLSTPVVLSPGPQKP
# Summary of the method: as §1
# GABPA = target: T3, GABPA (Homo sapiens, UniProt Q06546 1-454); conditions: protein: recombinant; tags: N-terminal GST; dsDNA, one strand shown
# T3 sequence: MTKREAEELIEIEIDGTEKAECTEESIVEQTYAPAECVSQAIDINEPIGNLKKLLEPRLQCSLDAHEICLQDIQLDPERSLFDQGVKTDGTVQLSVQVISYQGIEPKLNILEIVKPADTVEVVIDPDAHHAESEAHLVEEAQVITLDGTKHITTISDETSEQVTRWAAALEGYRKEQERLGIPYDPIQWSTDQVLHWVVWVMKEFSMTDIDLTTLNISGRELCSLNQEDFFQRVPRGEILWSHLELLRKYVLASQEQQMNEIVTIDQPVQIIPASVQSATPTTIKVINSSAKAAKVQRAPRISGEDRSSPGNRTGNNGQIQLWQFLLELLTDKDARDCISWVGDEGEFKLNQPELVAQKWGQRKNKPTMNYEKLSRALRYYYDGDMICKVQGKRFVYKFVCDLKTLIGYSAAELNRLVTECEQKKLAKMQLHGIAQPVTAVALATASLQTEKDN
# Summary of the method: as §1
# ERG = target: T4, ERG (Homo sapiens, UniProt P11308 1-479); conditions: protein: recombinant; tags: N-terminal GST; dsDNA, one strand shown
# T4 sequence: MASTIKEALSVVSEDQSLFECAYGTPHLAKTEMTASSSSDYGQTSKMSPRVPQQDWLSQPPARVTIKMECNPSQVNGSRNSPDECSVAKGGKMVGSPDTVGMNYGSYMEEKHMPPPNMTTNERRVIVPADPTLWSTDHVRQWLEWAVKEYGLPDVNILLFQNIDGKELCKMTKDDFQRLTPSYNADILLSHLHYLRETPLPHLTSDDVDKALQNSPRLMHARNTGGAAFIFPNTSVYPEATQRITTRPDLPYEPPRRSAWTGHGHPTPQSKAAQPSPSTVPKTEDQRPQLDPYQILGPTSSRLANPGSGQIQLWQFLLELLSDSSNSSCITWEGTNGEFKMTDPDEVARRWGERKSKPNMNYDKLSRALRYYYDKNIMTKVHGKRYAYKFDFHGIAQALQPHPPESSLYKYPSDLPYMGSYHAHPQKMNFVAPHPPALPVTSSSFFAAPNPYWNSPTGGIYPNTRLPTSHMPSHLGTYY
# Summary of the method: as §1
# ELF1 = ELF1 (Homo sapiens, UniProt P32519 1-619); conditions: protein: recombinant; tags: N-terminal GST; dsDNA, one strand shown
# Summary of the method: as §1
# EHF = target: T5, EHF (Homo sapiens, UniProt Q9NZC4 1-300); conditions: protein: recombinant; tags: N-terminal GST; dsDNA, one strand shown
# T5 sequence: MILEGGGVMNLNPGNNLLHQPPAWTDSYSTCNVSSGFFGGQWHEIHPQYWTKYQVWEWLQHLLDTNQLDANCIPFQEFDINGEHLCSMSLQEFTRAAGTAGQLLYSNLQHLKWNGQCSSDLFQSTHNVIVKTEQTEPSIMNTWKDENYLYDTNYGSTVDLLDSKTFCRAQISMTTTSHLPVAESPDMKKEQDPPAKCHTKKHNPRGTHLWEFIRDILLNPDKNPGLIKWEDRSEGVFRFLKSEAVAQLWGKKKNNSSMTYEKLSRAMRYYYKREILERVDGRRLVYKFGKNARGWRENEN
# Summary of the method: as §1
# SPI1 = SPI1 (Homo sapiens, UniProt P17947 1-270); conditions: protein: recombinant; tags: N-terminal GST; dsDNA, one strand shown
# Summary of the method: as §1
# SPIB = SPIB (Homo sapiens, UniProt Q01892 1-262); conditions: protein: recombinant; tags: N-terminal GST; dsDNA, one strand shown
# Summary of the method: as §1
# ELK3 = target: T6, ELK3 (Homo sapiens, UniProt P41970 1-407); conditions: protein: recombinant; tags: N-terminal GST; dsDNA, one strand shown
# T6 sequence: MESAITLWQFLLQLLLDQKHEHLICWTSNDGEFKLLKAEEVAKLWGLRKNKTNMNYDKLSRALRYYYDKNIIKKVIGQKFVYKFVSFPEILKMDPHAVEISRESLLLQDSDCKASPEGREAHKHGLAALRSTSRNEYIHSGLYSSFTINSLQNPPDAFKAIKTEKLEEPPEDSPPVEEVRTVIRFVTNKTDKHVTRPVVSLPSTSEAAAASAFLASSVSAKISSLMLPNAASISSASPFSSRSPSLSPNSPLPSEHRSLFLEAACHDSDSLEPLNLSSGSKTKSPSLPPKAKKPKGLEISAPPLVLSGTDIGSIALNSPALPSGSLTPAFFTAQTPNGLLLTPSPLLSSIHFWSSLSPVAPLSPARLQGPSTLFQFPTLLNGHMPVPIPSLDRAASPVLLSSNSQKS
# Summary of the method: as §1
# FEV = target: T7, FEV (Homo sapiens, UniProt Q99581 1-238); conditions: protein: recombinant; tags: N-terminal GST; dsDNA, one strand shown
# T7 sequence: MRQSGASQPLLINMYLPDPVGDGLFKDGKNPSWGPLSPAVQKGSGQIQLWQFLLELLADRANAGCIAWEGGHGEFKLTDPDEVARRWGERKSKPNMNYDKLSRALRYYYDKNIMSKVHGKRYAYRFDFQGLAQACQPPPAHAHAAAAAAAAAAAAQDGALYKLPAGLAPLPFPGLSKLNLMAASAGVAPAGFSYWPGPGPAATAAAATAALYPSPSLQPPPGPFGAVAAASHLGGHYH
# Summary of the method: as §1
# ETV5 = ETV5 (Homo sapiens, UniProt P41161 1-510); conditions: protein: recombinant; tags: N-terminal GST; dsDNA, one strand shown
# Summary of the method: as §1
# HSF1 = HSF1 (Homo sapiens, UniProt Q00613 1-529); conditions: protein: recombinant; tags: N-terminal GST; chain copies: 3; dsDNA, one strand shown
# Summary of the method: as §1
# SPIC = target: T8, SPIC (Homo sapiens, UniProt Q8N5J4 1-248); conditions: protein: recombinant; tags: N-terminal GST; dsDNA, one strand shown
# T8 sequence: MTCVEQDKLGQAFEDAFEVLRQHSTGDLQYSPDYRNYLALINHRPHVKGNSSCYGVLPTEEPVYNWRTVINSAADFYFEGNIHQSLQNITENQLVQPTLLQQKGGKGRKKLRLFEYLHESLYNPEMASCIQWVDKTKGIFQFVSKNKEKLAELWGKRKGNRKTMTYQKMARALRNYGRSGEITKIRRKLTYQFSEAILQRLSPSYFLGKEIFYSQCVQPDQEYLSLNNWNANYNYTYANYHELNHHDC
# Summary of the method: as §1
# ELF4 = ELF4 (Homo sapiens, UniProt Q99607 1-663); conditions: protein: recombinant; tags: N-terminal GST; dsDNA, one strand shown
# Summary of the method: as §1
# ELK4 = target: T9, ELK4 (Homo sapiens, UniProt P28324-2 1-405); conditions: protein: recombinant; tags: N-terminal GST; dsDNA, one strand shown
# T9 sequence: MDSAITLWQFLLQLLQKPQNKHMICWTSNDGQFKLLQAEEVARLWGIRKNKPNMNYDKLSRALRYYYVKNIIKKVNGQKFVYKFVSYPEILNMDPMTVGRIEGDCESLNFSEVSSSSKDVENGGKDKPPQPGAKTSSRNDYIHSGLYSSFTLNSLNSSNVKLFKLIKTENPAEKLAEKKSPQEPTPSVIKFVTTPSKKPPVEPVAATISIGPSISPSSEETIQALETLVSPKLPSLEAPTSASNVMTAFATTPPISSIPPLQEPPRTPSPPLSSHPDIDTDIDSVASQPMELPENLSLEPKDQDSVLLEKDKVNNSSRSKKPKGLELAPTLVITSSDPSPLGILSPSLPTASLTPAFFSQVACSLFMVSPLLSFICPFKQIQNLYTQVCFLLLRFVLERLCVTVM
# Summary of the method: as §1
# ETV2 = target: T10, ETV2 (Homo sapiens, UniProt O00321 1-342); conditions: protein: recombinant; tags: N-terminal GST; dsDNA, one strand shown
# T10 sequence: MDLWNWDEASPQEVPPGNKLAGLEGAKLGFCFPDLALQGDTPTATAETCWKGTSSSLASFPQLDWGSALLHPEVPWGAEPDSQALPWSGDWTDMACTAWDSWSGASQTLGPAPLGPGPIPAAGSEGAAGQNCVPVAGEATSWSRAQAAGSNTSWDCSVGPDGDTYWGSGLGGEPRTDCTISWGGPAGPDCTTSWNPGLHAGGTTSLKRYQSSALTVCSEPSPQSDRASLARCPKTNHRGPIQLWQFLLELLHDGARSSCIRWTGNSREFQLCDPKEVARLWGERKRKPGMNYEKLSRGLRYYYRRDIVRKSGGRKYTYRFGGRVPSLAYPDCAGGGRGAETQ
# Summary of the method: as §1
# ELF3 = target: T11, ELF3 (Homo sapiens, UniProt P78545 1-371); conditions: protein: recombinant; tags: N-terminal GST; dsDNA, one strand shown
# T11 sequence: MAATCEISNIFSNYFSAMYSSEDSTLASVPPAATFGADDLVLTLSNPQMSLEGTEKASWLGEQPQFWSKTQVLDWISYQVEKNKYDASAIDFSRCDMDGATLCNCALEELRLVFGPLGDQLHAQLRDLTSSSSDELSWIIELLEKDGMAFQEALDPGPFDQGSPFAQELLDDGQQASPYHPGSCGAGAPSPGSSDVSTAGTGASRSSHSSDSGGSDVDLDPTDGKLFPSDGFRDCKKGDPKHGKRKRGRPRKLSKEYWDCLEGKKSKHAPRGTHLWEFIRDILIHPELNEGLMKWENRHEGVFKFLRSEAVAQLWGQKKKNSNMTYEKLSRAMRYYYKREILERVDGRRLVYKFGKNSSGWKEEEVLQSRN
# Summary of the method: as §1
# ETV1 = ETV1 (Homo sapiens, UniProt P50549 1-477); conditions: protein: recombinant; tags: N-terminal GST; dsDNA, one strand shown
# Summary of the method: as §1
# SPIB, sequence (Q01892 whole entry): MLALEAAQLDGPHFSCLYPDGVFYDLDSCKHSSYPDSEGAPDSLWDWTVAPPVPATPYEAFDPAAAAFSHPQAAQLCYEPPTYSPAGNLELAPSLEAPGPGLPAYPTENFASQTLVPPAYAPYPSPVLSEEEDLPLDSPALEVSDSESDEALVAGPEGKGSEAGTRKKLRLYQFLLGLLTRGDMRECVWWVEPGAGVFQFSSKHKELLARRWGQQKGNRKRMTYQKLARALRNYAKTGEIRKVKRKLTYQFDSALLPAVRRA
# ELF1, sequence (P32519 whole entry): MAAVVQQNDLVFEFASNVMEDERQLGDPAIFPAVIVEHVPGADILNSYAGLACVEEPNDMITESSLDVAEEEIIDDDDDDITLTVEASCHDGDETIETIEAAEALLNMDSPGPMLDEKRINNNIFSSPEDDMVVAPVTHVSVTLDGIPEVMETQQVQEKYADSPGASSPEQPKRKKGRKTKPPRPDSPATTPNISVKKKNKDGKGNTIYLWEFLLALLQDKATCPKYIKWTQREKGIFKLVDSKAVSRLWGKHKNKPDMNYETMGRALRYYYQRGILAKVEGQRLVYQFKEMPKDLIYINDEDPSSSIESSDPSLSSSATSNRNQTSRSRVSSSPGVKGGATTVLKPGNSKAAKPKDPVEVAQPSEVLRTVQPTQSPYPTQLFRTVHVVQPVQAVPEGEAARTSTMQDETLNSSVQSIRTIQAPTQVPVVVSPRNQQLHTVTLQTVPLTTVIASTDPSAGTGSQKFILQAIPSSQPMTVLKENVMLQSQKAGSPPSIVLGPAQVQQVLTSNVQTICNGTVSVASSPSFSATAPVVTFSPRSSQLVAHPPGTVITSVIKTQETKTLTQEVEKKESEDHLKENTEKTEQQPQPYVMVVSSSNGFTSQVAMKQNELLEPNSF
# ETV5, sequence (P41161 whole entry): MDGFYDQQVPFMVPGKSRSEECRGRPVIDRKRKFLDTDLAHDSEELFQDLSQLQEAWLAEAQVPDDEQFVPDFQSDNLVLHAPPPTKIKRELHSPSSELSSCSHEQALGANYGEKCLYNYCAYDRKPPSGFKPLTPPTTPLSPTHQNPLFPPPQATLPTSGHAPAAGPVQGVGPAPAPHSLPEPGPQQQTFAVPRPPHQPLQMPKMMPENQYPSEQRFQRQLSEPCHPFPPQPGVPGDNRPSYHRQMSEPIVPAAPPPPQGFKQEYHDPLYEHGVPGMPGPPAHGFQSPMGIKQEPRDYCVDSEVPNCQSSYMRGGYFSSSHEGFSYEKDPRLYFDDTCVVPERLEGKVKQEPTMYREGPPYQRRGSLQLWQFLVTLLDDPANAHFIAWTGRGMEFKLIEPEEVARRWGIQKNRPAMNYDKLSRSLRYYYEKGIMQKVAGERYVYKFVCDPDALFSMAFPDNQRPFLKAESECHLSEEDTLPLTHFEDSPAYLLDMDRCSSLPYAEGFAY
# ELF4, sequence (Q99607 whole entry): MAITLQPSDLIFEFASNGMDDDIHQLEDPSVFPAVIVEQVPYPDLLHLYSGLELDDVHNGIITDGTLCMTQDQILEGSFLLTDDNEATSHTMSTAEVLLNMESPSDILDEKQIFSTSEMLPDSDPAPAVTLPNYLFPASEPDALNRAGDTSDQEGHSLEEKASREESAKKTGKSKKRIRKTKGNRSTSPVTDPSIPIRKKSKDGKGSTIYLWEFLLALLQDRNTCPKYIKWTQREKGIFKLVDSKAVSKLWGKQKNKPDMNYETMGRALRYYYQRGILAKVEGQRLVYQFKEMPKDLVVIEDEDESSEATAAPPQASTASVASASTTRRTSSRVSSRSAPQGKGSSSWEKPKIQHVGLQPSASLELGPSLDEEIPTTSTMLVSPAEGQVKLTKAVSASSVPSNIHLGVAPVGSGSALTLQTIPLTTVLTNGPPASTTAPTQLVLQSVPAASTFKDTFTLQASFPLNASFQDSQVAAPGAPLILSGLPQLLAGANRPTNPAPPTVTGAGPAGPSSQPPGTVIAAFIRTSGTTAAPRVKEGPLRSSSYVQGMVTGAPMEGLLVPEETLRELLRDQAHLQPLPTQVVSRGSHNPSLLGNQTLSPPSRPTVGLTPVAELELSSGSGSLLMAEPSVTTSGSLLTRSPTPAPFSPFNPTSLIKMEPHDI
# HSF1, sequence (Q00613 whole entry): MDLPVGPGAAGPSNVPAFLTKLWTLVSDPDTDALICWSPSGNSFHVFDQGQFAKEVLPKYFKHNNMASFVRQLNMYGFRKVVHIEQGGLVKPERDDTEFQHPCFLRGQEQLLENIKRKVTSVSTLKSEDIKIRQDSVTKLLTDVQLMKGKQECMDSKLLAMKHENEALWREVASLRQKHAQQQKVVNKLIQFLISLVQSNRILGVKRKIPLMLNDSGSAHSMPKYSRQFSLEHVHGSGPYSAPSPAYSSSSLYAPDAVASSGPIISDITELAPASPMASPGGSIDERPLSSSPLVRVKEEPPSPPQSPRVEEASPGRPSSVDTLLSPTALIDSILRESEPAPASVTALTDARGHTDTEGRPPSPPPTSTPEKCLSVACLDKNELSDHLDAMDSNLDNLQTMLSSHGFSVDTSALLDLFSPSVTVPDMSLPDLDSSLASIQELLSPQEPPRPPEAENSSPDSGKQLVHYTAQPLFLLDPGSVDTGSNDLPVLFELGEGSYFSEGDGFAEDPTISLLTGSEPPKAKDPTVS
# ETV1, sequence (P50549 whole entry): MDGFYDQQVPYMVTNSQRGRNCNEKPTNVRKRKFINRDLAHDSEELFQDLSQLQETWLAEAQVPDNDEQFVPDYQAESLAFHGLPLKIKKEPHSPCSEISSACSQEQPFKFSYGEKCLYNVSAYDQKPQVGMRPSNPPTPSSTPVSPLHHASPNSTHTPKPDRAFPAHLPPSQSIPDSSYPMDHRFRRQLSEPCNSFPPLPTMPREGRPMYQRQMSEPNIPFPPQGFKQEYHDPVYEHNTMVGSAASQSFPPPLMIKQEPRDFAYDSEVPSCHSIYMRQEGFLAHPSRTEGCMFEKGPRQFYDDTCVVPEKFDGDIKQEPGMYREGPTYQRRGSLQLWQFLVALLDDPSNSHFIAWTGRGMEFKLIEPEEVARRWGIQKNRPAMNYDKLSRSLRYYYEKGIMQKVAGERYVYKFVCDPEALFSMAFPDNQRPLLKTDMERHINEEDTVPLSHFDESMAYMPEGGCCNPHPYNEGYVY
sequence,measurement,setting,value
TGCCCG,binding signal,FLI1,"1.16 fold enrichment (6-mer frequency, TF over GST control)"
same,binding signal,ELK1,"1.16 fold enrichment (6-mer frequency, TF over GST control)"
same,binding signal,GABPA,"1.24 fold enrichment (6-mer frequency, TF over GST control)"
same,binding signal,ERG,"1.19 fold enrichment (6-mer frequency, TF over GST control)"
same,binding signal,ELF1,"1.2 fold enrichment (6-mer frequency, TF over GST control)"
same,binding signal,EHF,"1.27 fold enrichment (6-mer frequency, TF over GST control)"
same,binding signal,SPI1,"1.13 fold enrichment (6-mer frequency, TF over GST control)"
same,binding signal,SPIB,"1.14 fold enrichment (6-mer frequency, TF over GST control)"
same,binding signal,ELK3,"1.12 fold enrichment (6-mer frequency, TF over GST control)"
same,binding signal,FEV,"1.27 fold enrichment (6-mer frequency, TF over GST control)"
same,binding signal,ETV5,"1.21 fold enrichment (6-mer frequency, TF over GST control)"
same,binding signal,HSF1,"1.01 fold enrichment (6-mer frequency, TF over GST control)"
same,binding signal,SPIC,"1.34 fold enrichment (6-mer frequency, TF over GST control)"
same,binding signal,ELF4,"1.21 fold enrichment (6-mer frequency, TF over GST control)"
same,binding signal,ELK4,"1.16 fold enrichment (6-mer frequency, TF over GST control)"
same,binding signal,ETV2,"1.26 fold enrichment (6-mer frequency, TF over GST control)"
same,binding signal,ELF3,"1.32 fold enrichment (6-mer frequency, TF over GST control)"
same,binding signal,ETV1,"1.21 fold enrichment (6-mer frequency, TF over GST control)"
